Experiment [1] can be described thus: anti-His antibody binders, primary screen, artefact control for SMM control protein annotation, biochemical, small-molecule microarray, 635 nm fluorescence (AID 1128).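 Also: score merges feature fluorescence with signal-to-noise for each printed compound spot.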 As to conditions: anti-His Alexa647 antibody binding, higher = more signal.
Experiment [2] deals with Human papillomavirus type 1a E7 protein (residues 1-88). In words: HPV1a E7 small-molecule binders, primary screen, biochemical, small-molecule microarray, residues 1-88, 635 nm (AID 1129). Particulars: small-molecule microarray binding, fluorescence 635 nm; higher = more signal.
Experiment [3] has as its target Focal adhesion kinase 1 (Homo sapiens) (UniProt Q05397). In words: small-molecule microarray binders of FAK, primary screen, biochemical, 635/667 nm fluorescence, BSA, DTT (AID 1130).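 Also: composite of spot emission at 667 nm and signal to noise over triplicate slides.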 As to conditions: PTK2 binding, 635 nm fluorescence, higher = more signal.
In experiment [4] the test system is Fibrinogen (Alexa647-labelled). In words: fibrinogen binders on compound microarrays, profiling panel, artefact control for SMM control-protein annotation, biochemical, small-molecule microarray, 635/667 nm fluorescence (AID 1131).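 Also: z-score merges 667 nm fluorescence with per-spot signal-to-noise over triplicate slides.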 As to conditions: fibrinogen-A647 binding fluorescence, higher = more signal.
The target in experiment [5] is Follistatin (Homo sapiens) (UniProt P19883). In words: follistatin binders on small-molecule microarrays, primary screen, biochemical, small-molecule microarray, 635/667 nm fluorescence (AID 1132). As to conditions: FST binding, 635 nm fluorescence, higher = more signal.
The target in experiment [6] is Fibroblast growth factor 2 (Homo sapiens) (UniProt P09038). The experiment is described as follows: FGF2 binders on small-molecule microarrays, primary screen, biochemical, small-molecule microarray, 635/667 nm fluorescence (AID 1133). Particulars: small-molecule microarray binding, FGF2, fluorescence 635/667; higher = more signal.
Experiment [7] can be described thus: mitochondrial membrane potential change in A549 cells, profiling panel, cell-based, JC-1 fluorescence, basal, 24 h, 100 nL (AID 1138).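 Also: A549 lung adenocarcinoma cells under basal conditions with no added stimulus; test concentration not given here.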 Particulars: higher = more signal.
The subject of another experiment is Lefty1. In words: Lefty1 binders on small-molecule microarrays, primary screen, biochemical, small-molecule microarray, 635/667 nm fluorescence (AID 1139). As to conditions: small-molecule microarray binding, fluorescence 635/667; higher = more signal.
The subject of experiment [8] is wheat germ agglutinin (Triticum aestivum), Alexa647-labelled. The experiment is described as follows: wheat germ agglutinin binders on compound microarrays, profiling panel, artefact control for SMM control-protein annotation, biochemical, small-molecule microarray, 635/667 nm fluorescence (AID 1140).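 Also: score merges 667 nm feature emission with signal to noise over triplicate slides.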 Particulars: WGA-A647 binding, 635 nm fluorescence, higher = more signal.

For experiment [9], the target named is Luciferin 4-monooxygenase (Photinus pyralis) (UniProt P08659). The experiment is described as follows: firefly luciferase enzyme inhibitors, primary screen, biochemical, luminescence, purified enzyme, 2006 set (AID 1141).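 Also: cell-free assay with purified firefly luciferase at 100 ng per well in PBS; test concentration not given here.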 As to conditions: SteadyGlo luminescence, 30 min, higher = more signal, called active from +8 up or from −8 down.
Experiment [10] has as its system Wnt5a (protein binding on small-molecule microarray). The experiment is described as follows: Wnt5a binders on small-molecule microarray, primary screen, biophysical, 635/667 nm fluorescence (AID 1142).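 Also: fluorescence read at 667 nm with signal to noise per printed feature.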 Particulars: 635 nm fluorescence, higher = more signal.
The nature of experiment [11]: cell viability in Huh7 cells, primary screen, cytotoxicity control for HCV replication inhibitor project, CellTiter-Glo luminescence, basal, 48 h (AID 1143).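 Also: Huh7 hepatoma cells carrying a hepatitis C replication reporter with no stimulus; test concentration not given here.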 Particulars: Huh7 HCV replicon, higher = more signal, called active from +8 up or from −8 down. (In ATP-based viability assays light output follows the ATP content of the culture.)
Experiment [12] in a line: P. aeruginosa biofilm formation inhibitors, primary screen, PAO1 strain, BacTiter-Glo luminescence, LB-PBS (AID 1144). As to conditions: 12 h, higher = more signal.
Experiment [13] in a line: CREB reporter modulators without forskolin, primary screen, cell-based, PC12, CRE-LacZ reporter, unstimulated (AID 1145). As to conditions: no forskolin, luminescence, 4.5 h, higher = more signal, called active from +8 up or from −8 down.
The nature of experiment [14]: CREB reporter modulators under forskolin, primary screen, cell-based, PC12, CRE-LacZ reporter, forskolin-stimulated (AID 1146).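 Also: PC12 cells with 6xCRE LacZ reporter stimulated by forskolin 10 µM; beta-galactosidase reporter signal reflecting CREB driven transcription.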 Particulars: luminescence, 4.5 h, higher = more signal, called active from +8 up or from −8 down.
Experiment [15] deals with Streptavidin (Streptomyces avidinii) (UniProt P22629). In words: streptavidin binders on small-molecule microarray, primary screen, artefact control for SMM compound annotation, biophysical, 635/667 nm fluorescence (AID 1147).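 Also: signal reflects streptavidin binding to arrayed compounds as a control protein.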 As to conditions: streptavidin binding, higher = more signal.
Experiment [16] in a line: small-molecule binders of probe aInhba, primary screen, biochemical, small-molecule microarray, 635/667 nm fluorescence (AID 1148).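 Also: score merges 667nm spot fluorescence with signal-to-noise for antibody binding to printed compounds.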 Particulars: higher = more signal.
Experiment [17] deals with Torsin-1A (Homo sapiens) (UniProt O14656). In words: torsin A binders from cell lysate, primary screen, small-molecule microarray, wild-type, 635/667 nm (AID 1149). As to conditions: COS7 hTOR1A-WT lysate, 635 nm fluorescence, higher = more signal.
For experiment [18] the target is unchanged. The experiment is described as follows: small-molecule binders of mutant TOR1A in lysate, primary screen, cell lysate, small-molecule microarray, COS7 lysate, 635/667 nm fluorescence (AID 1150).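 Also: score pools 667 nm emission and signal to noise measuring lysate protein binding.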 As to conditions: COS7 hTOR1A mutant lysate, 635 nm fluorescence, higher = more signal.
Experiment [19] relates to Sonic hedgehog protein (Shh). The experiment is described as follows: small-molecule binders of Shh protein, primary screen, biochemical, small-molecule microarray, 635/667 nm fluorescence (AID 1151).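 Also: Shh protein binding to compounds spotted on small-molecule microarray slides; score combines spot fluorescence intensity with signal-to-noise across triplicate slides.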 As to conditions: small-molecule microarray binding, 635 nm fluorescence; higher = more signal.

Activity calls are given as the source filed them. Unless noted, no rule for the calls is given here.

Torsin-1A (Homo sapiens), sequence (O14656 whole entry, looked up): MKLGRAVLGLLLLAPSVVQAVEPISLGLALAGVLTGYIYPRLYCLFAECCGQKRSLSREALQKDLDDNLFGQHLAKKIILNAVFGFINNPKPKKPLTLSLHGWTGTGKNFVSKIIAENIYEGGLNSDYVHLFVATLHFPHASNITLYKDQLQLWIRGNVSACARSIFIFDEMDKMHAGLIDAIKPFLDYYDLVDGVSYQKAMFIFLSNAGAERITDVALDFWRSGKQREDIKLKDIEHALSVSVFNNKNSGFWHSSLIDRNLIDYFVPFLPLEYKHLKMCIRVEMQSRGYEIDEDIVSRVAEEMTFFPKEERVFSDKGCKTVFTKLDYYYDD
Streptavidin (Streptomyces avidinii), sequence (P22629 whole entry, looked up): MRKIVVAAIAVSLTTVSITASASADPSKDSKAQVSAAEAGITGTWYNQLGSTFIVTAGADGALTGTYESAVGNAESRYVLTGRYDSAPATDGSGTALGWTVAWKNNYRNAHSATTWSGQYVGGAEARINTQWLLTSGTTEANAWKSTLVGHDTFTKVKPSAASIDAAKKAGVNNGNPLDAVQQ
Luciferin 4-monooxygenase (Photinus pyralis), sequence (P08659 whole entry, looked up): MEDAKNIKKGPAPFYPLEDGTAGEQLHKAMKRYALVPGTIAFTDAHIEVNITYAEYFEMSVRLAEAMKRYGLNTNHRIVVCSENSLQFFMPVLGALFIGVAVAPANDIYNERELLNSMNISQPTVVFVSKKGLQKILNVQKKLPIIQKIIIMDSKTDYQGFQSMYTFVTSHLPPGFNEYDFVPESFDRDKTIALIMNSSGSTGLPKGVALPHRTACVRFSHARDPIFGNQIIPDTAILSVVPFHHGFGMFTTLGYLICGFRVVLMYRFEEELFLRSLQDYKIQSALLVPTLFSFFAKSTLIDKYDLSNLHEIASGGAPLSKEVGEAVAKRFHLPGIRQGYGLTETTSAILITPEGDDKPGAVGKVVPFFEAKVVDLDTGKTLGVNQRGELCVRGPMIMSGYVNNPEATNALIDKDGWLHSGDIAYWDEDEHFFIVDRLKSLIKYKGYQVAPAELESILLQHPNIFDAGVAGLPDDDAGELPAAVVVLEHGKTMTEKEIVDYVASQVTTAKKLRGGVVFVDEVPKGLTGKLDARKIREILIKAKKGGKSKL
Follistatin (Homo sapiens), sequence (P19883 whole entry, looked up): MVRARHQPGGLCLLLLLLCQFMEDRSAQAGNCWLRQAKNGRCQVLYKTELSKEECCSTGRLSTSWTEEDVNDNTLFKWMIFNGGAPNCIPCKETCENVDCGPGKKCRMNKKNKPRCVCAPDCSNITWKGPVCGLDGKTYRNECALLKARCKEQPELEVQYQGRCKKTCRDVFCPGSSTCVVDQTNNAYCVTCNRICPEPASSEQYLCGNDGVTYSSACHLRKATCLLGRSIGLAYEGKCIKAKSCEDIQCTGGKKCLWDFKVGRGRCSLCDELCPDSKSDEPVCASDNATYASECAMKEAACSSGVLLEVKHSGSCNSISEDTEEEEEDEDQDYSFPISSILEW
Fibroblast growth factor 2 (Homo sapiens), sequence (P09038 whole entry, looked up): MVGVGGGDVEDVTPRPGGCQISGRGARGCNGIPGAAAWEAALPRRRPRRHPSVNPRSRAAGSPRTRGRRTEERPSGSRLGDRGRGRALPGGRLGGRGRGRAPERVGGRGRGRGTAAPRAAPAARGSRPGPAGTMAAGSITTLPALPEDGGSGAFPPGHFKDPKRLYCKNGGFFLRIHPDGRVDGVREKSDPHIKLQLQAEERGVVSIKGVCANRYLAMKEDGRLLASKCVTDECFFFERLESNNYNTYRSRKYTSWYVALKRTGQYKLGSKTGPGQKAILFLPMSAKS
Focal adhesion kinase 1 (Homo sapiens), sequence (Q05397 whole entry, looked up): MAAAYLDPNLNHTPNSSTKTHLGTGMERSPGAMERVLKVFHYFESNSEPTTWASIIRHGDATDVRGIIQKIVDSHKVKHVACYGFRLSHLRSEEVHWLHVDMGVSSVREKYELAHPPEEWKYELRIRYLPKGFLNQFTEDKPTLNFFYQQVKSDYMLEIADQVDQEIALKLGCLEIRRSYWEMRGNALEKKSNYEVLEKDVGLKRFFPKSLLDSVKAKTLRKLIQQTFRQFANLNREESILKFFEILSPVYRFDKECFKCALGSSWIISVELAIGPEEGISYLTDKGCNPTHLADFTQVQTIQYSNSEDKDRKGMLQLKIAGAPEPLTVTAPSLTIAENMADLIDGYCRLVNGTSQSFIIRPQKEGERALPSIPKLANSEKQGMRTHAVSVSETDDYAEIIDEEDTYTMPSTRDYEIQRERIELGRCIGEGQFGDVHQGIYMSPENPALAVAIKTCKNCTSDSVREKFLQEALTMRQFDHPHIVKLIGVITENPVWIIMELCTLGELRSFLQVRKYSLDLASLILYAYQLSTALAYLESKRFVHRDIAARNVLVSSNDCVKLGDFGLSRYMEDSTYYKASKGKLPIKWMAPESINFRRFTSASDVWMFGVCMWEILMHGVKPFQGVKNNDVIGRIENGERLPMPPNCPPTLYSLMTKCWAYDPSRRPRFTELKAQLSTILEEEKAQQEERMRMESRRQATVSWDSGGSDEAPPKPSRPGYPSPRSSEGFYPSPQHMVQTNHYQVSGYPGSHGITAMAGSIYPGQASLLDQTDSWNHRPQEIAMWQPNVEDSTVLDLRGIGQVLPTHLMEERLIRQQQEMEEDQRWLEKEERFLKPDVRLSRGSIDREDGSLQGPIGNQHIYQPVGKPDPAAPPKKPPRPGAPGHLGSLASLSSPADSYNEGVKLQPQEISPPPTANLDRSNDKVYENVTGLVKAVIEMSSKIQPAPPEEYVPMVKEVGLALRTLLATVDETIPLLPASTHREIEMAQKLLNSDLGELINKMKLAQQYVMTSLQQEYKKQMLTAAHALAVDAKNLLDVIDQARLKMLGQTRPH

`[N-]=[N+]=NCc1ccccc1[C@H]1OC(c2ccc(OCCCO)cc2)=N[C@@]1(Cc1ccccc1)C(=O)O`: the composite z-score in experiment [1] was 1.97; in [2] it was 0.762; in experiment [3] it was 0.551; in [4], 0.472; in experiment [5] it was 1.31; in experiment [6], 1.42. Besides, the composite z-score in the experiment on Lefty1 was 0.195; in [8] it was 0.611; in experiment [10], 0.631; in experiment [15], 1.37; in [16] it was -0.0477; with Torsin-1A (Homo sapiens) [17] it was 0.112. The composite z-score with Torsin-1A (Homo sapiens) [18] was 0.381; in experiment [19], -0.22. Moreover, the z-score in [7] was -0.0378; in experiment [9], -0.0016 (inactive); in experiment [11] it was -1.01 (inactive); in [12], 0.564 (inactive); in [13], -1.19 (inactive); in experiment [14] it was -0.609 (inactive).

With `COc1ccc(C(O)C2C=CC3C(=O)N(c4ccccc4)C(=O)C3N2Nc2ccccc2)c2ccccc12` (stereo not given), the composite z-score in [1] is 2.08; in experiment [2], 1.12; in [3], 0.592; in experiment [4] it was -0.833; in experiment [5], 0.037; in [6], -0.702. Also, the composite z-score was -0.0743 with Lefty1; 0.285 in [8]; 0.145 in [10]; 0.632 in experiment [15]; 0.382 in experiment [16]; -0.175 with Torsin-1A (Homo sapiens) [17]. Moreover, the composite z-score in the experiment with Torsin-1A (Homo sapiens) [18] was 0.15; in [19], -0.506. In addition, the z-score is -0.284 in experiment [7]; -0.597 (inactive) in [9]; -2.42 (inactive) in experiment [11]; -1.12 (inactive) in experiment [12]; 0.24 (inactive) in experiment [13]; 1.79 (inactive) in [14].

Regarding `CCCNC(=O)[C@@]1(C)c2ccccc2C(=O)N(Cc2ccc(OC(F)(F)F)cc2)[C@H]1c1ccc(CO)cc1`, the composite z-score in [1] was -0.607; in [2] it was 1.11; in experiment [3] it was 0.275; in [4], 0.264; in experiment [5], 0.778; in experiment [6] it was 0.557. Besides, the composite z-score was -0.526 in the experiment on Lefty1; 0.419 in experiment [8]; -0.0508 in experiment [10]; -0.456 in experiment [15]; 0.249 in [16]; 0.243 with Torsin-1A (Homo sapiens) [17]. The composite z-score with Torsin-1A (Homo sapiens) [18] came out at 0.6; in experiment [19] it was 0.628. Moreover, the z-score in experiment [7] is 1.07; in experiment [9], -0.166 (inactive); in [11] it was -2.65 (inactive); in experiment [12], 0.28 (inactive); in experiment [13], -0.0259 (inactive); in experiment [14], -0.326 (inactive).

Take `COC(=O)C(CC#Cc1ccc2c(c1)[C@]1(C(=O)N2)[C@H](C(=O)N2CCCCCCC2)[C@H]2C(=O)O[C@H](c3ccccc3)[C@H](c3ccccc3)N2[C@@H]1c1ccccc1OCCO)C(=O)OC`: the composite z-score was determined as 3 in experiment [1]; 1.35 in experiment [2]; 4.24 in experiment [3]; 0.654 in experiment [4]; 1.56 in [5]; 0.197 in experiment [6]. Further, the composite z-score is 1.89 with Lefty1; 1.73 in [8]; 2.44 in experiment [10]; 4.06 in experiment [15]; 2.24 in experiment [16]; 3.84 in the experiment with Torsin-1A (Homo sapiens) [17]. Further, the composite z-score with Torsin-1A (Homo sapiens) [18] is 3.73; in experiment [19] it was 2.04. For the same compound, the z-score in [7] was -1.08; in experiment [9], -0.525 (inactive); in experiment [11], -3.54 (inactive); in [12], -0.429 (inactive); in [13] it was -0.141 (inactive); in experiment [14], -0.81 (inactive).

(Values after PubChem BioAssay.)
